# Measurements taken from PubChem BioAssay AID504339 (National Center for Advancing Translational Sciences (NCATS), 2011).
# Among all 390,000 compounds or so, about 17,000 (4.4%) were called active. Roughly 8% stayed inconclusive and do not appear here. For the sample, actives were picked, then their nearest neighbours and some compounds at random. A number with no mark means an inactive call. Calls follow the shape of the dose curve; as a rule, active = well fitted inhibition curve with a large enough effect; inconclusive = small, poorly fitted or top-dose-only effect; inactive = no such curve, though single readings can be large or run the other way.
# Molecular target: Lysine-specific demethylase 4A (Homo sapiens) (UniProt O75164)
# Sequence (O75164 whole entry, looked up, the tested form may be a part): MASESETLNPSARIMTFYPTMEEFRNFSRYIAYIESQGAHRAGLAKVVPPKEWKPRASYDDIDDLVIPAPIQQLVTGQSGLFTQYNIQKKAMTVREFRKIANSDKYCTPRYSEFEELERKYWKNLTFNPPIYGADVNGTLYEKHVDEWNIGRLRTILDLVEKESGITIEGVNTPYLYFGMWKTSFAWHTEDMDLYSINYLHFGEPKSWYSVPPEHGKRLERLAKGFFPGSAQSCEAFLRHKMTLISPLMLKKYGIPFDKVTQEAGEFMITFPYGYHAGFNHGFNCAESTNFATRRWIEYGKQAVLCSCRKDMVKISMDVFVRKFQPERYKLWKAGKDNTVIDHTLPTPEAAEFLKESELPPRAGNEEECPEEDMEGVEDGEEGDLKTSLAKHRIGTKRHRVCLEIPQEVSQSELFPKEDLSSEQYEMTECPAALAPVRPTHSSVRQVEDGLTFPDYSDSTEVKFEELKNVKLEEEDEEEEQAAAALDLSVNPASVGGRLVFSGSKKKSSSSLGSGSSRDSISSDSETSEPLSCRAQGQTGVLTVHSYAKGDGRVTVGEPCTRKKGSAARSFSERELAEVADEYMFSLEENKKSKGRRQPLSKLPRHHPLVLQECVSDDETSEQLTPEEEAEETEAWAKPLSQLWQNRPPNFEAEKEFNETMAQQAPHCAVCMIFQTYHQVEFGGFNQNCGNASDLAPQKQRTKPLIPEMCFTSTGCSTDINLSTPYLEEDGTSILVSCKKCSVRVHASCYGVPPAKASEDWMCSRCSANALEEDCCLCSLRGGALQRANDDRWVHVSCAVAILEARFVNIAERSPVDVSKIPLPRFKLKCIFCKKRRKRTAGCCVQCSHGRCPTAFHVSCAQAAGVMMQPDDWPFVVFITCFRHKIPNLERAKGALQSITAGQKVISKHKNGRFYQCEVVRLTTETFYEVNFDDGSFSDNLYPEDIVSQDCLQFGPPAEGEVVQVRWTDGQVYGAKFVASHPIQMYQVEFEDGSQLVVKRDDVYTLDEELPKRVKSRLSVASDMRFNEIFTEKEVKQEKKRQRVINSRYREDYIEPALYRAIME
# Assay: qHTS Assay for Inhibitors of JMJD2A-Tudor Domain; also: nearly all actives have a fitted effect of over 50% in size
# Settings: AlphaScreen JMJD2A-Tudor / H3K4me3 peptide binding; series mostly up to 114 µM; activity change, negative = inhibition: at the top concentration
# % is scaled to controls: 0 for no effect and ±100 for the full control effect; potency is read from the fitted curve at half-maximal effect.
SMILES,"activity change, negative = inhibition",Potency
COc1ccc(C2C(C(C)=O)=C(O)C(=O)N2CCc2c[nH]c3ccccc23)cc1 (configuration not stated),-13.8%,–
COc1ccc(NCCc2ccccn2)cc1,–,79.4 µM (active)
COC(=O)c1c(C)c(C)nc(N)c1C#N,-5.35%,–
CC1CCN(S(=O)(=O)c2ccc3c(c2)N(CC(=O)NCCc2ccccc2)C(=O)CO3)CC1,-19.4%,–
CCOC(=O)c1cc(OC(=O)c2ccccc2Cl)n(-c2ccccc2)n1,-17.1%,–
CC(=O)c1ccc(N2CCN(C3C(=O)c4ccccc4N3C(C)=O)CC2)cc1 (configuration not stated),-15.3%,–
Cc1ccc(-n2c(SCC(=O)c3ccccc3)nc3c([nH]c4ccccc43)c2=O)cc1,-13.9%,–
CCOC(=O)c1ccc(CSc2nnc3cc(C)c4ccccc4n23)cc1,-17.2%,–
Cc1cccc(NC(=O)CSc2nc(-c3ccco3)cc(C(F)(F)F)n2)c1C,11.7%,–
CCC1(C)Cc2c(sc3[nH]c(=S)n(Cc4ccccc4)c(=O)c23)CO1 (configuration not stated),-32.6%,–
Fc1ccc(-c2ccc(CNCc3ccccn3)o2)cc1Cl,–,63.1 µM (active)
CCC1CCCCN1C(=S)Nc1ccc(S(=O)(=O)Nc2ncccn2)cc1 (configuration not stated),–,100 µM (active)
CCc1ccc(OCCCn2c(CCCNC(=O)C3CCCCC3)nc3ccccc32)cc1,-13.1% [at 57.1 µM],–
Cc1oc2ncnc(N3CCOCC3)c2c1C(=O)NCCc1ccccc1,8.74%,–
Cc1c(NC(=O)CN(C)CC(=O)Nc2ccc(F)c(F)c2F)c(=O)n(-c2ccccc2)n1C,5.56%,–
O=C(CCC1CCCN(C(=O)c2ccc(F)c(F)c2)C1)N1CCN(c2ccccn2)CC1 (configuration not stated),-7.35%,–
CCOC(=O)c1[nH]c(C)c(CCC(=O)NCc2ccccc2C)c1C,-30.2%,–
COc1cc(Nc2nc(-c3ccc(OC)c(OC)c3)nc3ccccc23)cc(OC)c1,-30.4%,–
Cc1cccc(NS(=O)(=O)c2ccc(C)c(C(=O)NCC(c3ccccc3)N(C)C)c2)c1 (configuration not stated),-21.5%,–
COC(=O)c1ccccc1NC(=O)c1ccc2c(=O)n3c(nc2c1)CCCCC3,7.38%,–
COc1ccc(N2CCN(C(=O)CSCc3nc(-c4ccccc4Cl)oc3C)CC2)cc1,–,50.1 µM (active)
CC1CCN(S(=O)(=O)c2ccc3c(c2)N(CC(=O)NCc2ccccc2Cl)C(=O)CO3)CC1,-1.32%,–
C/C=C/c1ccc(OCCOc2ccc(C=O)cc2OC)c(OC)c1,10.4%,–

SMILES,"activity change, negative = inhibition",Potency
Cc1ccc(-c2cc(C(=O)NC3CCN(Cc4ccccc4)CC3)c3ccccc3n2)cc1,-14.5%,–
Cc1ccc2[nH]c(=O)c(-c3nc4c(C)cccn4c3NCc3ccco3)cc2c1,-23.3% [at 11.4 µM],–
Cc1cccc(NC(=O)Cn2c(C(F)(F)F)nc3ccccc32)c1C,-12.8%,–
Cc1ccc(Cl)cc1-n1ncc2c(N3CCC(C(N)=O)CC3)ncnc21,-7.65%,–
COc1ccc(/C=N/NC(=O)C2CC2)c(OC)c1OC,-1.92%,–
S=c1[nH]nc(NCCc2ccccc2)s1,–,2.51 µM (active)
Cc1cccc(-n2cnc(C(=O)Nc3cccnc3)c2)n1,6.53%,–
CCOC(=O)C1=C(CN2CCc3ccccc32)NC(=O)NC1c1cccc([N+](=O)[O-])c1 (configuration not stated),–,44.7 µM (active)
NC1=NC(c2cc(F)cc(F)c2)n2c(nc3ccccc32)N1 (configuration not stated),-11.9%,–
Cc1ccc(CC2CC(=O)N(c3ccc4c(c3)OCCO4)C2=O)cc1 (configuration not stated),-8.3%,–
C=CCCC(=O)Nc1nc(C)c(-c2csc(Nc3ccc(Cl)cc3)n2)s1,–,63.1 µM (active)
CNc1nnc(-c2ccco2)s1,-1.99%,–
O=C(CSc1n[nH]c(-c2ccccc2)n1)N1CCCCC1,4.87%,–
CC1(C)Cc2c(sc(NC(=O)C(=O)N3CCOCC3)c2C#N)CO1,–,14.1 µM (active)
O=C(NC1(C(F)(F)F)N=C(c2ccccc2)N(C2CCCCC2)C1=O)c1ccccc1F (configuration not stated),-15.3%,–
C=CCn1c(=S)sc2c(=O)[nH]c(C)nc21,-6.04%,–
CCOC(=O)c1ccc(NC(=O)c2nc[nH]c2C(=O)NCc2ccccc2)cc1,-6.99%,–
Brc1ccccc1/C=N/Nc1nc2ccccc2o1,-17.8%,–
CCNCCC(=O)N1c2ccccc2Sc2ccc(NC(=O)OCC)cc21,-7.81%,–
Cc1cc(Br)ccc1NC(=S)NC1CCCC1,-10.3%,–
O=C(Nc1nnc(S(=O)(=O)N2CCCc3ccccc32)s1)c1cccc(F)c1,–,50.1 µM (active)
CCOc1cccc(NC(=O)c2ccc(F)c(S(=O)(=O)N(CC)c3cccc(C)c3)c2)c1,4.89%,–
COCCCNC(=O)c1ccc(NC(=O)c2nsc3ccccc23)cc1,5.52%,–

SMILES,"activity change, negative = inhibition",Potency
CCc1cccc(C)c1Nc1c(-c2ccc(N(C)C)cc2)nc2ncccn12,–,35.5 µM (active)
CCN(CC)S(=O)(=O)c1ccc(C(=O)N=c2sc3cccc(OC)c3n2C)cc1,7.09%,–
CCc1ccc(-c2cc(C(=O)NN3CCN(C)CC3)c3ccccc3n2)cc1,-24.1%,–
C#CCOc1ccc(C2CC(=O)Nc3c2c(C)nn3-c2nc(C)cc(C)n2)cc1 (configuration not stated),-27.2%,–
Cc1cc(=O)oc2cc(OCC(=O)N3CCN(c4ccc(F)cc4)CC3)c(Cl)cc12,-18.3%,–
CC(C)C(=O)Nc1nc2c(s1)CC(C(C)(C)C)CC2 (configuration not stated),4.64%,–
Cc1cc(/C=C(/C#N)C(=O)Nc2ccc(Cl)cc2)c(C)n1-c1cccnc1,-11.6%,–
Cc1ccc(CN2COc3cc(C)c4c(oc(=O)c5ccccc54)c3C2)cc1,-22.6%,–
Cc1ccc(C)c(Oc2c(C(F)(F)F)oc3c(CN4CCN(C)CC4)c(O)ccc3c2=O)c1,-15.4%,–
CCCCCCSc1ccc([C@@H]2[C@@H]3C(=O)N(CC)C(=O)[C@@H]3[C@]3(C(=O)OC)CCCCN23)cc1OC,–,56.2 µM (active)
Cc1ccc(C)c(Cn2c(CCCNC(=O)C3CCCCC3)nc3ccccc32)c1,-1.01%,–
Cc1cc(Br)ccc1NC(=O)Cn1cnc2sc(C)c(S(=O)(=O)N3CCN(C)CC3)c2c1=O,-7.85%,–
CNc1ccc(NC(C)=O)cc1[N+](=O)[O-],-19.1%,–
N#Cc1nc(/C=C/c2ccc(F)cc2)oc1NCc1ccc(F)cc1,-8.8%,–
O=C(NC1CCCCC1)c1ccc2c(c1)N(Cc1ccc(Cl)cc1)C(=O)c1ccccc1S2=O (configuration not stated),-18.2%,–
Cc1noc(C)c1-c1ccc2ncnc(NCc3ccc(F)c(F)c3)c2c1,-19.9%,–
O=C(CNC(=O)c1ccc(Cl)c(C(F)(F)F)c1)OC(C(=O)Nc1cc(C(F)(F)F)ccc1Cl)c1ccccc1 (configuration not stated),-21.2%,–
CC(C)(C)n1nnnc1C(c1ccccc1F)N1CCN(C(=O)c2ccco2)CC1 (configuration not stated),6.92%,–
CCOC(=O)c1c(C)oc2nc(C)nc(N(CC(C)C)CC(C)C)c12,-5.5%,–
Cc1ccc(S(=O)(=O)NCc2nc3nc(C)cc(C)n3n2)cc1,-10.4%,–
CCN(CC)CCOCCOc1ccc(Cl)c2ccccc12,–,25.1 µM (active)
